An excerpt weighted towards active compounds, which were near 4.2% of everything screened.
FBA Mtb inh: Mtb fructose-bisphosphate aldolase inhibition | P9WQA3 | purified M. tuberculosis FBA, fluorescence read-out | inhibition, % at 1 µM | actives 2.3% (n = 360,000) | AID 588726; in the data active = inhibition above about 27%;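 note: 0% = vehicle and 100% = reference inhibitor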
GDH-TPI inh: GDH-TPI coupled enzyme inhibition counter-screen. GDH-TPI coupled enzyme counterscreen, NADH absorbance. inhibition, % at 4.8 µM. actives 1.2% (n = 360,000). AID 588335;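 note: 0% = DMSO wells and 100% = wells lacking the enzyme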
CCHF vOTU inh: CCHFV vOTU protease inhibition; Pep-AMC fluorescence; inhibition, % at 11.5 µM; actives 0.55% (n = 370,000); AID 651958; note: 0% = vehicle wells with enzyme and 100% = no enzyme wells
RecA splice inh: Mtb RecA intein splicing inhibition. actives 0.75% (n = 290,000). P9WHJ3. AID 2221. cell-free RecA intein splicing, fluorescence. inhibition, % (test concentration not listed); in the data active = inhibition above about 30%;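 note: 0% = vehicle wells and 100% = reference inhibitor control wells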
Target sequence (P9WHJ3 whole entry, looked up, canonical isoform): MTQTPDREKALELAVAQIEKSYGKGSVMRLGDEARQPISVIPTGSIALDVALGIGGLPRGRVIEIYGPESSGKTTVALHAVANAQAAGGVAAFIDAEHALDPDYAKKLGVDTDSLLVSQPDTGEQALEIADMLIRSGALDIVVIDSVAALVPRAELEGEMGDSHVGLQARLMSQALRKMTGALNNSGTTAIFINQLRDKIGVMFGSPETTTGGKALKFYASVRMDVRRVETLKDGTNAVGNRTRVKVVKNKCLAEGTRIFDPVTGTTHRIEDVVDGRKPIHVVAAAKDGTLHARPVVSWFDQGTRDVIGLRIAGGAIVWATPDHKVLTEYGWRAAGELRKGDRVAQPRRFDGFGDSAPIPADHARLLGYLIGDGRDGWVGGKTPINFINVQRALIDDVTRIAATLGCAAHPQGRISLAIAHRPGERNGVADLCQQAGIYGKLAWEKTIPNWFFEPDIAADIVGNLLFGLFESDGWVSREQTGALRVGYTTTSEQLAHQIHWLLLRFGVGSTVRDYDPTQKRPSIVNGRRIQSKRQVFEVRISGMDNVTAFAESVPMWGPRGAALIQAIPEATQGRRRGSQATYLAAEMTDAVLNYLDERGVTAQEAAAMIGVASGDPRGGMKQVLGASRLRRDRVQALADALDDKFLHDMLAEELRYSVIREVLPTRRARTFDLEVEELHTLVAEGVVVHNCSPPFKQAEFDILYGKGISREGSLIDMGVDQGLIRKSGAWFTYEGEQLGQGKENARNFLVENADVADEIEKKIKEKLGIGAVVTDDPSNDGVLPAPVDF
GFP chromo cs: counter-screen: blocks GFP chromophore formation; shares compounds with RecA splice inh; cell-free GFP chromophore formation, fluorescence; actives 83% (n = 2,100); EC50, µM; call rule not given here
* hit, by the source's call; · = no result given. Cut-off read from the data, not from the text of the source, unless noted: active = inhibition above about 30%; inactive = the rest.

SMILES	FBA Mtb inh	GDH-TPI inh	CCHF vOTU inh	RecA splice inh	GFP chromo cs
CCOc1ccc(N2CC(C(=O)Nc3ccc(S(=O)(=O)Nc4nccs4)cc3)CC2=O)cc1 (centres undefined)	0	8	-9	1	·
CCc1cccc(NC(=O)CSCc2cc(=O)[nH][nH]2)c1	1	9	-1	81*	12*
N#C/C(=C\c1cccc(O)c1)c1nc2ccccc2o1	7	35*	6	69*	21*
CC(=O)N(C1CC(C)C(C#N)(C#N)C1(C#N)C#N)N(C)C (centres undefined)	5	1	-14	81*	19*
COc1cccc(NC(=S)/C(=C(\[O-])c2ccc(OC(F)F)cc2)[n+]2ccccc2)c1	3	8	10	37*	35*
CCOC(=O)[C@]12CCCC=C1N(Cc1ccc(Cl)cc1Cl)C(=O)[C@H](CC(=O)NCC13CC4CC(CC(C4)C1)C3)C2	·	·	16	·	·
N#Cc1nccnc1S(=O)(=O)c1cccs1	·	·	-4	68*	32*
CCOC(=O)c1nn(-c2ccccc2C)c(=O)c2c(N)scc12	-4	2	19	48*	>38
Cn1c(=O)[nH]c(=O)c2c1nc([N+](=O)[O-])n2Cc1ccccc1	3	15	-3	62*	17*
O=C1C(Cl)=C(N2CCC(C(=O)O)CC2)C(=O)c2ccccc21	3	11	·	50*	13*
O=C(NN=c1c(=O)c2ccccc2c1=O)c1ccccc1	-4	15	23	91*	5.2*
CCOC(=O)N1CCN(C(=O)c2cc3c(=O)n4cccc(C)c4nc3s2)CC1	16	9	-13	-8	·
O=C(O)COc1ccc(/C=C2/SC(=S)N(Cc3ccccc3)C2=O)cc1	-3	4	20	53*	36*
COc1cccc(CNC(=O)Cc2ccc(NC3=NC4CS(=O)(=O)CC4S3)cc2)c1 (centres undefined)	0	9	4	-3	·
COc1cc(-n2nc(C)c3c2OC(N)=C(C#N)C3c2ccccc2)c(Cl)c(Br)c1O (centres undefined)	-8	15	9	72*	20*
CCS(=O)(=O)c1ncc(Cl)c(C(=O)Nc2ccc(C)cc2)n1	0	17	-6	65*	23*
O=c1oc2ccccc2cc1-c1csc(NN=C2CCCCC2)n1	13	16	-2	-3	·
COc1ccc(/C=C/C(=O)c2ccncc2)c2ccccc12	-8	3	29	57*	23*
N#Cc1ncc(Cc2ccccc2)nc1C#N	3	-9	11	82*	5*
CC(C1SC(=S)NC1=O)C1SC(=S)NC1=O (centres undefined)	-2	19	1	·	·
O=C1N(Cc2ccccc2)c2ccccc2C12CCCc1sc(CCc3ccccc3)nc12 (centres undefined)	·	·	5	·	·
CC(=O)Nc1ccc(NC(=O)CSc2ncc(C(=O)Nc3ccccc3)c(=O)n2C)cc1	0	17	14	31*	0.11*
COc1cc(-c2nc(-c3ccccc3)c(-c3cccs3)[nH]2)cc(OC)c1O	24	21	-3	0	·
Cc1ccc(-c2nnc(Sc3nc4ccccc4o3)c3ccccc23)cc1	2	7	-8	77*	0.93*
O=C1/C(=C\c2ccc([N+](=O)[O-])cc2)CCc2ccccc21	1	16	7	·	·
SMILES	FBA Mtb inh	GDH-TPI inh	CCHF vOTU inh	RecA splice inh	GFP chromo cs
O=C1C(Nc2ccccc2)=C/C(=N/S(=O)(=O)c2cccs2)c2ccccc21	-4	14	·	38*	0.28*
Cc1ccccc1S(=O)(=O)NC(=O)C1(C)CCN1C(=O)Cc1ccccc1Cl (centres undefined)	4	5	10	·	·
Cc1ccc(C(=O)N2CCC2(C)C(=O)NC(C)C)cc1 (centres undefined)	0	4	-9	·	·
O=[N+]([O-])c1cccc(C(=NCc2ccccc2)NO)c1	5	-5	2	2	·
O=C1C(=O)c2ccccc2C(O)=C1CCCCl	-3	-11	·	60*	12*
COc1cccc(C(=O)Nc2nc(SCc3ccc(Cl)cc3)n[nH]2)c1	2	1	-4	39*	>38
CC1CCc2c(sc3nc(C(C)(C)C)nc(N4CCN(C(=O)CCl)CC4)c23)C1 (centres undefined)	1	2	18	83*	0.96*
O=C(NCc1ccccc1)c1nc(S(=O)(=O)Cc2ccccc2)ncc1Cl	3	10	13	77*	17*
COCCNC(=O)c1c(N)n(/N=C/c2ccc(F)cc2)c2nc3ccccc3nc12	1	7	-13	-35	·
Cn1c(NCc2ccco2)nc2ccccc21	-4	-3	5	-3	·
COC(=O)c1c(C)nc(C)c2c(=O)oc3ccccc3c12	2	5	7	0	·
CCOc1ccccc1C1C(C#N)=C(N)Nc2onc(-c3ccccc3)c21 (centres undefined)	1	-3	-12	78*	16*
Cn1c(SCC(=O)NCC2CCCO2)ncc(C(=O)Nc2ccccc2)c1=O (centres undefined)	1	17	-7	46*	>38
O=C(O)c1ccccc1C(=O)OC1CCCC2CCCC21 (centres undefined)	-2	-3	-12	·	·
CC(N)c1csc(Nc2ccc(C(=O)NCCO)cc2)n1 (centres undefined)	0	-2	-2	·	·
O=C(N/N=C/c1coc2ccc(Cl)cc2c1=O)c1ccc(O)cc1	-1	-2	3	38*	32*
CC(=O)c1ccc(OCCCC(=O)Nc2cccc(S(=O)(=O)N3CCCCC3)c2)cc1	4	1	-7	·	·
COc1ccc(OC)c(N2C(=O)C(Cl)=C(N3CCCCC3)C2=O)c1	1	9	-4	63*	17*
CNC(=O)COc1coc(CN2CCN(c3ccc(OC)cc3)CC2)cc1=O	5	15	11	-5	·
CCCCNC1C(CC)C(CCC)C(C#N)(C#N)C1(C#N)C#N (centres undefined)	1	0	·	76*	12*
Cc1[nH]nc2c1C(c1ccc3c(c1)OCO3)C(C#N)=C(N)O2 (centres undefined)	2	7	-10	67*	39*
O=C(N/N=C/c1ccc(OC(=O)c2ccco2)cc1)c1ccc[n+]([O-])c1	-2	36*	2	32*	>38
CCc1nnc(NC(=O)c2nc(S(=O)(=O)Cc3ccc(C)cc3)ncc2Cl)s1	-2	8	10	76*	20*
CCc1nn(CC(=O)N2CCN(c3ccc(F)cc3)CC2)c(=O)c2cc3occc3n12	-1	-1	7	0	·
Cc1cc(F)ccc1S(=O)(=O)N1CCCOC1CNC(=O)C(=O)NCCc1ccco1 (centres undefined)	-6	-2	5	·	·
CC(C)C(=O)Nc1ccccc1-c1nc2ccccc2[nH]c1=O	0	-1	-13	1	·
O=C(CSc1nnc(-c2cccnc2)n1C1CCCCC1)N1CCCC1	·	·	-4	·	·
O=C(CSc1nnc(-c2ccccn2)n1Cc1ccco1)Nc1ccc(Oc2ccccc2)cc1	·	·	9	·	·
